Pf growth 96h: P. falciparum growth inhibition at 96 hour, primary screen for plastid delayed-death inhibitors; Potency, µM (top dose mostly 28.7 µM), inactives show at the highest dose activity change, negative = inhibition, actives largely listed as inhibitors; actives 6.9% (n = 320,000); P. falciparum luciferase reporter growth, 96 h; also: potency is read from the fitted curve at half-maximal effect; % is scaled to controls: 0 for no effect and ±100 for the full control effect
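Cell-based qHTS: luciferase-tagged P. falciparum in erythrocytes (2% hematocrit, 0.05% parasitemia final) incubated with compounds for 96 hours, 37 C, 5% CO2; luciferase detection reagent then added and luminescence measured.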
Pf growth 48h: inhibits P. falciparum growth in the first generation, 48 h | P. falciparum luciferase growth in erythrocytes, 48 h | Potency, µM (titrated, usually from 28.7 µM), for the others: top-dose activity change, negative = inhibition, usual class: inhibitors | actives 5.9% (n = 310,000); also: potency is read from the fitted curve at half-maximal effect; % is scaled to controls: 0 for no effect and ±100 for the full control effect
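Cell-based growth assay: transgenic P. falciparum expressing firefly luciferase, cultured in red cells within RPMI 1640 containing 0.5% w/v Albumax, 24 mM bicarbonate and gentamycin. A drop in luciferase activity indicates inhibition.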
LmPK inhibitor: blocks Leishmania mexicana pyruvate kinase activity; actives 0.37% (n = 290,000); AID 1721; purified LmPK, Kinase-Glo ATP luminescence, 1 h; Potency, µM (series often up to 57.5 µM), for the others: at the highest dose activity change, negative = inhibition, actives largely listed as inhibitors; also: potency is read from the fitted curve at half-maximal effect; % is scaled to controls: 0 for no effect and ±100 for the full control effect
Target sequence (Q27686 whole entry, looked up): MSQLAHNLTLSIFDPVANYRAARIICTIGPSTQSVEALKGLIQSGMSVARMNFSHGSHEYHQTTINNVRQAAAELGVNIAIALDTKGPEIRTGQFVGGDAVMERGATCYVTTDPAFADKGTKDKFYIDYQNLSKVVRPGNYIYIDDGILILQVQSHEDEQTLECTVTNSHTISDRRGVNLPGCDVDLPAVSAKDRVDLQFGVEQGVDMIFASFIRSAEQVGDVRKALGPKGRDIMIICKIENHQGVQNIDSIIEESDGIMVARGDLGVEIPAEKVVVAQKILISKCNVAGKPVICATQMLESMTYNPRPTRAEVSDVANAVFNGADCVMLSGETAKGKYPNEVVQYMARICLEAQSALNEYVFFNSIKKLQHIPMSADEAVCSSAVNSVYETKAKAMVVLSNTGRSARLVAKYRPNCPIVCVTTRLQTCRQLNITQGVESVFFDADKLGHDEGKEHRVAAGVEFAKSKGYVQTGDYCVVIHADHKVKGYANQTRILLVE
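Purified LmPK (0.1 nM) converted ADP (0.1 mM) to ATP with PEP (0.5 mM) in imidazole buffer pH 7.2 with KCl and MgCl2, 1 h at room temperature. ATP was read by Kinase-Glo luminescence; data normalized to uninhibited and no-enzyme controls.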
Shiga inhibitor: inhibitors of Shiga toxin in Vero cells; Vero cells, Shiga toxin protein synthesis inhibition reporter; inhibition, % at 38.7 µM; actives 9.2% (n = 290,000); AID 2315; in the data active = inhibition mostly above about 28%, no sharp cut-off; inactive = mostly below about 43%; also: 0% is about no effect
Cycloheximide cs: affects cycloheximide protein synthesis inhibition readout, counter-screen | cell reporter, cycloheximide protein synthesis inhibition counterscreen | max response, % | actives 12% (n = 300,000); in the data active = max response mostly above about 13%, no sharp cut-off; inactive = mostly below about 14%; also: read at 38.3 µM for the half of the compounds with a filed dose; 0% is about no effect
* marks the source's active call; other numbers are inactive results; i = inactive; ? = inconclusive; · = no result shown. A selection: hits, their analogues and other compounds. The true share with any hit is near 22%. Unless noted, calls follow the shape of the dose curve; as a rule, active = well fitted inhibition curve with a large enough effect; inconclusive = small, poorly fitted or top-dose-only effect, or another doubt; inactive = no such curve, though single readings can be large or run the other way.

SMILES | Pf growth 96h | Pf growth 48h | LmPK inhibitor | Shiga inhibitor | Cycloheximide cs
CC1CCCCN1C(=O)CNCC1CCCO1 (stereo not given) | 69.4% | ? | 2.0% | 1.5 | -2.0
Fc1ccc2nc(Nc3nc4cc5c(cc4s3)OCO5)sc2c1 | 252.2% | 174.3% | -1.9% | 79.8* | 59.2*
O=C(c1cnn(-c2ccccc2)c1)c1ccccc1O | 468.5% | 366.1% | ? | 75.1* | 69.8*
Cn1ncc(Cl)c1C(=O)N1CCN(c2ccc(Cl)c(Cl)c2)CC1 | 20.7% | 20.7% | -4.7% | 1.0 | 10.3
O=C(NCCN1CCOCC1)c1ccc(NS(=O)(=O)c2cccc([N+](=O)[O-])c2)cc1 | 28.7% | 1.3% | · | · | ·
C/C(=C\c1ccccc1)C(=O)Nc1nc2ccc([N+](=O)[O-])cc2s1 | 1.4% | 53.4% | -2.2% | -4.6 | 19.4*
CSc1ccc(S(=O)(=O)NCC(=O)OCC(=O)N2CCCCC2C)cc1[N+](=O)[O-] (stereo not given) | 14.3% | ? | · | · | ·
CC(=O)Nc1ccc(NC(=O)C(C)OC(=O)c2ccc3[nH]c(C)c(C)c3c2)cc1 (stereo not given) | -9.7% | 7.2% | · | · | ·
NC(=O)CSc1nc2ccccc2c(=O)n1Cc1ccccc1 | 99.2% | 7.3% | 0.5% | -7.9 | 1.3
CC1CCCN(S(=O)(=O)c2ccc3oc(=O)ccc3c2)C1 (stereo not given) | -8.9% | -10.0% | 0.0% | 0.5 | 0.5
O=C(CNc1ccccc1OC(F)F)N1CCc2ccccc21 | 0.8% | 326.6% | -5.6% | 45.0* | 32.0*
CCOC(=O)C(C)n1cnc2sc3c(c2c1=O)CCC3 (stereo not given) | ? | -19.6% | 0.9% | -11.3 | -6.8
COc1ccc(/C=N/N2C(=O)CN(C(=O)c3ccccc3)C2c2ccc(OC)cc2)cc1 (stereo not given) | -23.5% | ? | 2.9% | 3.4 | -3.1
Cn1ncc2c(N3CCN(c4ccccc4F)CC3)ncnc21 | · | ? | -2.7% | 6.8 | 13.1*
O=C(O)Cn1c(-c2ccccn2)nc2ccccc21 | 127.2% | 59.1% | -1.7% | 46.0* | 31.5*
COc1ccc(F)c(CN2CCC(n3nccc3NC(=O)C3CCOC3)CC2)c1 (stereo not given) | ? | 31.1% | 2.7% | 4.8 | -1.9
COCCCNC(=O)CN1C(=O)CSc2ncccc21 | 2.62µM* | 7.0% | -6.3% | -7.0 | -3.7
CCOc1ccc(Cn2c(C)nc([N+](=O)[O-])c2SCC(O)CCl)cc1[N+](=O)[O-] (stereo not given) | · | 10.4µM* | 0.4% | -9.0 | -1.9
Cn1cc(/C=C2\SC(=O)N(c3ccccc3)C2=O)c2ccccc21 | 54.6% | 64.9% | 2.7% | -3.2 | 19.1*
O=C(Nc1ccc(OC(F)(F)F)cc1)Nc1cccc([N+](=O)[O-])c1 | ? | 2.62µM* | 6.2% | 58.0* | 18.4*
COc1ccccc1CNS(=O)(=O)c1cc(C)ccc1OC | · | 2.0% | -2.7% | -6.4 | -1.1
Cc1cc(N2CCN(C3CCCCC3)CC2)nc2cccc(O)c12 | ? | 2.94µM* | 6.3% | -7.0 | 0.4
C(=C\c1nc(-c2cccnc2)no1)/c1ccccc1 | 29.0% | -12.6% | 9.0% | 12.7 | 7.9
CC(C)NC(=O)CN1CCN(C(=O)c2ccc3oc(CCCc4ccccc4)nc3c2)CC1 | 20.6% | -29.4% | 1.8% | 27.8 | 19.6*
COc1ccc(C(=O)Nc2cc(C)nn2-c2ccc(C)cc2)cc1 | -1.7% | -7.9% | 5.1% | 38.2 | 5.3
SMILES | Pf growth 96h | Pf growth 48h | LmPK inhibitor | Shiga inhibitor | Cycloheximide cs
O=C(CSc1ccccc1C(=O)O)c1ccc(Cl)cc1 | 34.0% | 64.0% | 10.8% | 65.0* | 29.6*
CCn1c(SCC(=O)N/N=C/c2ccc(C)s2)nc2ccccc21 | -2.8% | 13.1% | -3.8% | 6.2 | 11.3
O=C1NC(=O)c2cc(NC(=O)C3COc4ccccc4O3)ccc21 (stereo not given) | 33.5% | 21.2% | 0.0% | 21.5 | 19.0
COCCNC(=S)N1CCc2cc(OC)c(OC)cc2C1COc1ccc(F)cc1 (stereo not given) | 35.3% | ? | 6.3% | -15.7 | 7.0
Cc1ccc(C)c(C(=O)OCC(=O)Nc2ccc(N3CCOCC3)cc2)c1 | 3.0% | -5.8% | 0.1% | -12.7 | -0.2
Oc1ccc(/C=N/Nc2ccc(Cl)nn2)c(O)c1O | ? | 15.7% | 3.2% | 1.0 | 11.9
CCCCC(=O)Nc1ccc(C(=O)Nc2ccc(OC)cc2[N+](=O)[O-])cc1 | 3.7µM* | -22.3% | 1.9% | 15.1 | 0.9
Cc1nnc(NC(=O)C2CC(=O)N(C(C)c3ccccc3)C2)s1 (stereo not given) | 44.8% | 4.2% | -8.5% | 19.7 | 4.2
Cc1nc2cc(NC(=O)NCCCO)ccc2o1 | 326.5% | 7.3% | -1.9% | 1.3 | -2.3
CCN(CC)c1ccc(C=Nc2ccc(C)cc2C)c(O)c1 | 25.0% | 20.8% | 0.3% | 18.6 | 8.1
O=C(c1ccc(N2CCCCC2)c([N+](=O)[O-])c1)N(c1ccccn1)c1ccccn1 | -0.7% | 1.4% | 1.2% | 50.9 | 31.5
CCOc1ccc(OCC)c(NC(=O)CN2CCN(c3ccc(C)cc3C)CC2)c1 | -7.9% | 8.28µM* | -1.7% | -5.9 | -2.6
CCN(CC)CCN1C(=O)C(=O)/C(=C(/O)c2ccc(OC)cc2)C1c1ccco1 (stereo not given) | 0.928µM* | -6.2% | -7.2% | 45.8 | 12.8
CCC(NC(=S)NCc1ccc(F)cc1)c1ccc(C)cc1 (stereo not given) | 10.4µM* | 9.28µM* | 3.2% | 34.9 | 1.0
O=C(CC1CC2CCC1C2)NCc1cccs1 (stereo not given) | 18.2% | 26.2% | -2.6% | 51.9 | 15.5*
COC(=O)c1ccc(COc2ccc(/C=N/O)cc2OC)o1 | ? | -68.4% | 4.2% | 71.0* | 20.3*
CN1CCN(C(=S)SCc2nc(N)nc(Nc3ccc(F)cc3)n2)CC1 | i | ? | -0.5% | 21.4 | 18.6*
O=C(Nc1nnc(S(=O)(=O)N2CCOCC2)s1)c1ccccc1Cl | 15.5% | -13.6% | -1.0% | -1.1 | -2.7
COc1ccc2[nH]c(C(=O)O)c(CCNC(=O)/C=C/c3ccc(O)c(OC)c3)c2c1 | 4.5% | -2.0% | -5.2% | -4.9 | -3.6
O=c1[nH]c(C2CCN(S(=O)(=O)c3ccc4c(c3)OCCO4)CC2)nc2c1nnn2Cc1c(F)cccc1Cl | -28.8% | -21.6% | -0.3% | -15.1 | -2.6
Cc1nccn1-c1cc(C(C)(C)C)nc2c(-c3ccccc3)cnn12 | -11.8% | 17.8% | 0.9% | 14.9 | 7.8
COc1ccc2oc(C(=O)Nc3ccccn3)c(C)c2c1 | 0.0% | 116.5% | -18.0% | 66.0* | 56.7*
COc1cc(S(=O)(=O)Nc2cccc3cn[nH]c23)c(OC)cc1Cl | -29.1% | 21.7% | -11.9% | 8.6 | 11.6
O=C(Cn1cnc2c(nnn2Cc2ccc(F)cc2)c1=O)NCc1ccccc1 | -26.1% | 9.28µM* | -3.5% | -7.4 | -2.3

High-throughput results (PubChem BioAssay)
